Screening results: PubChem BioAssay, National Center for Advancing Translational Sciences (NCATS)
Pf growth 48h – P. falciparum growth inhibition at 48 hours (one generation). Potency, µM (highest dose often 28.7 µM), actives largely listed as inhibitors. P. falciparum luciferase growth in erythrocytes, 48 h. AID 504832. hit rate 5.9% among 310,000; active = well fitted inhibition curve with a large enough effect; inconclusive = small, poorly fitted or top-dose-only effect, or another doubt; inactive = no such curve, though single readings can be large or run the other way
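Parasite viability was followed by luminescence of a genomically integrated firefly luciferase. Cultures held 0.1% parasitemia at 2% hematocrit (final), incubated under 5% CO2 at 37 C.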
Pf growth 96h – inhibits malaria parasite growth, 96 h | Potency, µM (titrated, usually from 28.7 µM), hits mostly inhibitors | hit rate 6.9% among 320,000 | P. falciparum luciferase reporter growth, 96 h; active = well fitted inhibition curve with a large enough effect; inconclusive = small, poorly fitted or top-dose-only effect, or another doubt; inactive = no such curve, though single readings can be large or run the other way
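Two-generation exposure (96 h) targets delayed-death phenotype. Reporter parasites carrying integrated firefly luciferase, in red cells at 2% hematocrit and 0.05% parasitemia final, kept at 37 C, 5% CO2; luminescence loss indicates inhibition.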
SARS PLP yeast – blocks SARS-CoV papain-like protease in a yeast assay; S. cerevisiae expressing SARS-CoV PLpro, growth rescue; hit rate 0.19% among 330,000; Potency, µM (doses to about 32.9 µM), most hits filed as activators; AID 485353; also: nearly all actives have a fitted effect of over 55% in size
NS1 inh – inhibitors of influenza NS1 protein function. Potency, µM (series often up to 46.1 µM). AID 2326. hit rate 0.4% among 270,000; also: actives are rising curves; nearly all actives have a fitted effect of over 50% in size
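OD600 was taken as the measure of yeast growth restored by compound in an NS1-expressing S. cerevisiae strain. Cells had been washed out of glucose medium and diluted 1:100 into galactose -URA medium, pH 6.0.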
Large screens that a line does not name were inactive. Hits are enriched below; roughly 10% of the tested compounds scored in any of these assays. Unless noted, calls follow the shape of the full dose curve.

CCC(CC)COC(=O)C1=C(C)NC(=O)NC1c1ccc2c(c1)OCO2 (stereo not drawn)	Pf growth 96h 0.93µM
CCOC(=O)c1nnn(-c2nonc2N)c1-c1ccc(F)cc1	Pf growth 48h 12µM (no result: NS1 inh)
COc1ccc(OC)c(NC(=O)CCCSc2ccccc2)c1	Pf growth 48h inconclusive
CCNc1nc(NCC)n2c(SCC(=O)Nc3ccc(CC)cc3)nnc2n1	Pf growth 48h 10.4µM, Pf growth 96h inconclusive (no result: NS1 inh)
O=C(NCC(=O)N1CCN(c2ccccc2)CC1)c1cccs1	none
O=C(CCN1C(=O)c2ccccc2C1=O)NCc1ccccc1	none
C=CCN(c1ccccc1OC)S(=O)(=O)c1cccc(C(=O)OCC(=O)c2c[nH]c3ccccc23)c1	Pf growth 48h inconclusive, Pf growth 96h 4.7µM
CC(OC(=O)c1ccco1)C(=O)NCc1ccc2c(c1)OCO2 (stereo not drawn)	none
CC(=O)c1ccc2c(c1)N(CCCN1CCN(CCO)CC1)c1ccccc1S2	Pf growth 48h 13µM, Pf growth 96h 13µM (no result: SARS PLP yeast, NS1 inh)
COc1ccc(/C(C)=N\Nc2nc(-c3ccc(Cl)cc3)cc(C(F)(F)F)n2)cc1OC	Pf growth 48h 10µM, Pf growth 96h inconclusive
CS(=O)(=O)N(CC(=O)Nc1ccccc1C(=O)N1CCOCC1)c1cccc(F)c1	Pf growth 96h 2.62µM
CCCN1Cc2cccc(C(=O)Nc3ccc(CN4CCCC4)cc3)c2C1=O	Pf growth 48h 9.28µM (no result: Pf growth 96h)
CCOC(=O)C1=C(CN2CCN(C(=O)c3ccco3)CC2)NC(=O)NC1c1ccc(C)cc1 (stereo not drawn)	Pf growth 48h 13µM, Pf growth 96h inconclusive
Cc1cc(NC(=O)c2ccc(F)c(S(=O)(=O)N3CCCCC3)c2)no1	Pf growth 48h inconclusive, Pf growth 96h inconclusive
CCN(CC)Cc1c(C(=O)N/N=C/c2c(Cl)cccc2Cl)nnn1-c1nonc1N	none
COC(=O)[C@H]1C(=O)[C@H](C(=O)OC)[C@@H]2CC[C@H]1N2C	none (no result: Pf growth 48h, Pf growth 96h, SARS PLP yeast)
CCN(CCCNC(=O)CCn1c(=S)[nH]c2cc3c(cc2c1=O)OCO3)c1cccc(C)c1	Pf growth 96h inconclusive
O=C(Nc1ccc(N2CCOCC2)cc1)C1CCN(S(=O)(=O)c2ccc3c(c2)OCCO3)CC1	Pf growth 48h 8.28µM, Pf growth 96h inconclusive (no result: NS1 inh)
CCN(Cc1ccccc1)C(=O)C(=O)c1cn(CC(=O)N2CCCC2)c2ccccc12	Pf growth 96h inconclusive
C[n+]1ccccc1/C=N/O	Pf growth 96h inconclusive
Cc1ccccc1C(=O)NC(NC(=O)c1ccccc1C)c1cccc([N+](=O)[O-])c1	Pf growth 96h 1.7µM
COc1cc(OC)cc(C(=O)N2CCC(C(=O)NCCc3ccccc3)CC2)c1	none
O=C(CSc1nnc(-c2ccco2)n1-c1ccccc1Cl)Nc1cccc(C(=O)O)c1	SARS PLP yeast inconclusive
N#Cc1ccccc1Sc1ccccc1C(=O)NCC(c1ccco1)N1CCCC1 (stereo not drawn)	Pf growth 48h inconclusive, Pf growth 96h inconclusive (no result: NS1 inh)
CSc1nc(O)c(C(c2ccc(C)cc2)c2c(O)nc(SC)[nH]c2=O)c(=O)[nH]1	none
CCCNC(=O)c1n[nH]c(=O)c2ccccc12	none
CC(C)=C(NC(=O)c1ccccc1)C(=O)NCCc1nc2ccccc2[nH]1	none
Cc1ccccc1NC(=O)Cc1nc(COC(=O)Cc2c(F)cccc2Cl)cs1	Pf growth 48h inconclusive, Pf growth 96h inconclusive (no result: NS1 inh)
COc1cc2c(C#N)c(N3CCc4ccccc4C3)nc(N)c2c(N)n1	Pf growth 48h 8.3µM, Pf growth 96h inconclusive
CC1CC(C)CN(C(=O)COC(=O)CNC(=O)C23CC4CC(CC(C4)C2)C3)C1 (stereo not drawn)	none (no result: NS1 inh)
Clc1ccc(CN2CCN(c3ncnc4scc(-c5cccs5)c34)CC2)cc1	Pf growth 96h 13µM, SARS PLP yeast inconclusive (no result: Pf growth 48h)
COc1cccc(/C=N/NC(N)=S)c1OCc1cccc(Cl)c1	Pf growth 48h 12µM, Pf growth 96h 3.7µM
CCCc1cc(=O)oc2cc(C)cc(OCC(=O)NCc3ccncc3)c12	Pf growth 48h 9.28µM, Pf growth 96h 8.28µM
Cc1cccc(-n2c(/C=C/c3ccc([N+](=O)[O-])o3)nc3ccccc3c2=O)c1	Pf growth 48h inconclusive
CC(=O)Nc1ccc(S(=O)(=O)NCCc2csc(-c3cccnc3)n2)cc1	Pf growth 96h 8.3µM
Cc1cc2c(cc1S(=O)(=O)N(C)Cc1ccccc1)OCC(=O)N2	none
CCC(=O)N/C(N)=N/c1nc(C)c2cc(OC)ccc2n1	Pf growth 48h 3.3µM
C[C@]12c3[nH]c4ccccc4c3CCN1C(=O)C(CC(=O)NCCc1ccccn1)C[C@@H]2C(=O)N1CCOCC1 (stereo partly drawn)	none (no result: Pf growth 48h, Pf growth 96h, NS1 inh)
Fc1cccc(-c2c(-c3ccccc3)ncc3cc(F)ccc23)c1	Pf growth 48h inconclusive, Pf growth 96h inconclusive (no result: NS1 inh)
C=C[C@@H]1C[C@@]1(C)[C@@H](NP(=O)(c1ccccc1)c1ccccc1)c1ccccc1	Pf growth 48h inconclusive, Pf growth 96h inconclusive
COc1ccc(S(=O)(=O)N2CCC(C(=O)NCc3ccncc3)CC2)cc1Cl	Pf growth 96h 1.85µM
O=C(O)CC1NC(=O)N(c2ccccc2)C1=O (stereo not drawn)	Pf growth 96h 2.62µM
O=C(c1cccc(F)c1)N1CCC(c2nc3ccccc3s2)CC1	Pf growth 96h 4.1µM (no result: NS1 inh)
COc1ccccc1NS(=O)(=O)c1cccc(C(=O)NC2CCN(Cc3ccccc3)CC2)c1	Pf growth 48h 10µM, Pf growth 96h 3.7µM (no result: NS1 inh)
O=C1NC(=O)C2(Cc3ccccc3N3CCCC32)C(=O)N1c1cccc(Cl)c1 (stereo not drawn)	Pf growth 96h 2.3µM
O=c1cc(-c2ccccc2)[nH]n1-c1nc2ccccc2s1	Pf growth 96h 5.2µM
CCN(c1ccccc1)S(=O)(=O)c1cc(C(=O)NCc2ccco2)ccc1C	Pf growth 48h 12µM, Pf growth 96h 13µM (no result: NS1 inh)
CC1CCCCC1NC(=O)CNC(=O)c1ccco1 (stereo not drawn)	none (no result: SARS PLP yeast, NS1 inh)
Cc1ccc(S(=O)(=O)CCSC(=N)N)cc1	none
COc1cc(CCCN2C(N)=NC[C@@H]2Cc2ccc(O)cc2)cc(OC)c1OC	Pf growth 48h inconclusive, Pf growth 96h 2.33µM
Cc1cccc([N+](=O)[O-])c1NC(=O)CN(Cc1ccccc1)Cc1ccccc1	Pf growth 48h inconclusive, Pf growth 96h 8.3µM
Cn1ncc2c(Cl)ncnc21	none (no result: Pf growth 48h, Pf growth 96h, SARS PLP yeast)
N#C/C(=N\Nc1ccccc1F)c1nc(-c2ccccc2)cs1	Pf growth 96h inconclusive (no result: NS1 inh)
CCN(CC)CCNC(C(=O)OCCC(C)C)c1ccccc1 (stereo not drawn)	Pf growth 48h 16.9µM, Pf growth 96h 13.5µM (no result: SARS PLP yeast, NS1 inh)
CC(C)CCN1CCN(Cc2nc3c(s2)CCCC3)CC1CCO (stereo not drawn)	Pf growth 96h inconclusive
CC[C@H](CO)Nc1nc(Nc2cccc(Cl)c2)c2ncn(C(C)C)c2n1	Pf growth 48h 12µM, Pf growth 96h 5.2µM
Cc1ccc(NC(=O)CN2C(=O)NC3(CCCc4ccccc43)C2=O)c(C)c1 (stereo not drawn)	none (no result: NS1 inh)
Cc1cccc(N2C(=S)NC3c4ccccc4OC2(C)C3C(=O)N(C)C)c1 (stereo not drawn)	Pf growth 96h 9.3µM (no result: NS1 inh)
CC[C@H](C)[C@H](NC(N)=O)C(=O)NCCc1ccc(Cl)cc1Cl	none (no result: NS1 inh)
